Results taken from article PMC8384837, “Expanding the binding specificity for RNA recognition by a PUF domain”.

The sequences below were run against PUM1 PUF domain R5-RCM (Homo sapiens, UniProt Q14671 828-1176, C1007R;R1008C;Q1011M) (assay: yeast three-hybrid, YBZ-1, SC-Leu-His + 0.5 mM 3-AT, 4 days). Details: tags: N-Gal4 AD-HA kept; label: inside an RPR1-promoter hybrid RNA with tandem MS2 sites; ssRNA.
How it was run: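 Matching RNA elements and Pumilio-1 PUF domain libraries, randomized at the three base-contacting residues of every repeat, were co-expressed from a centromeric plasmid in strain YBZ-1 (LexA–MS2 coat fusion, HIS3 reporter). The repeat regions were PCR-amplified and Illumina-sequenced from cells grown four days on SC-Leu (input) or SC-Leu-His + 0.5 mM 3-AT (selection). The interaction score is the log change in variant frequency from input to selection. It is computed in log2, with a pseudocount of 1 for absent variants.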
“GGCUAGAACUAGUGGAUCCCCCGGCGCCCGGCGGCUCGAGCCCGGGUAAGUGUAAAUAGUCUGCAUGCCGCCGGGCGCCAUGCCUGCAGGUCGACUCUAGAAAACAUG” was tested, and the binding signal was 0.77 log2 enrichment (interaction score).
“GGCUAGAACUAGUGGAUCCCCCGGCGCCCGGCGGCUCGAGCCCGGGUAAGUGUCAAUAGUCUGCAUGCCGCCGGGCGCCAUGCCUGCAGGUCGACUCUAGAAAACAUG” was tested, and the binding signal was 3.2 log2 enrichment (interaction score).
“GGCUAGAACUAGUGGAUCCCCCGGCGCCCGGCGGCUCGAGCCCGGGUAAGUGUGAAUAGUCUGCAUGCCGCCGGGCGCCAUGCCUGCAGGUCGACUCUAGAAAACAUG” was tested, and the binding signal was 1.67 log2 enrichment (interaction score).
